From publication PMC9574860, “Chemical Toolkit for PARK7: Potent, Selective, and High-Throughput” (Journal of Medicinal Chemistry, 2022) come the findings set out here.

Screen size: about 7,900 compounds; about 400 (5.1%) showed an effect of 50% or more. What follows is part of a selection rich in strong results, with near analogues and random picks from the rest.

Chain of Parkinson's disease protein 7 (PARK7/DJ1) (Q99497 whole entry, looked up, the tested form may be a part): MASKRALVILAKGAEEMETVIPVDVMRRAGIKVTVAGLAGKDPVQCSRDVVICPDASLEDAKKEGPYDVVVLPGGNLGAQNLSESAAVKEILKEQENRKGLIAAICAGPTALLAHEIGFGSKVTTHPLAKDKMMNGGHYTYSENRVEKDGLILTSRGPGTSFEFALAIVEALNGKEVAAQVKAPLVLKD

The target in the assay is Parkinson's disease protein 7 (PARK7/DJ1) (human, UniProt Q99497). Kind of assay: primary screen, percent inhibition; read as competition with a fluorescent probe by fluorescence polarization; higher = more effect of the substance. To be noted: 100 µM. In outline:
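Covalent fragments at 100 μM final were incubated 2 h with 0.2 μM PARK7, then 20 nM probe JYQ-107 added for a further 2 h. Fluorescence polarization read at 480/520 nm; relative FP loss versus reference controls gave remaining enzyme activity.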
As for `CN(C)C(=O)c1cccc(NC(=O)CCl)c1`, the Inhibition % is listed as 12.2%. Take `Cc1nc2ccccc2nc1S`: the Inhibition % is 2.7%. Regarding `O=C(CCl)N1CCNCC1.O=C(O)C(F)(F)F`, the Inhibition % was determined as 7.16%. Consider `Cc1conc1NS(=O)(=O)c1ccc(S(=O)(=O)F)cc1`, for which the Inhibition % is listed as 27%. For `C=CC(=O)N1CCC(C(=O)O)(c2ccccc2)CC1`, the Inhibition % was 2.37%. The same measure for `C=CC(=O)Nc1cn(C)nc1C(C)C`: 8.9%. Take `O=S(=O)(F)CCn1nnc(-c2ccccc2)n1`: the Inhibition % came to 35.7%. In the case of `CCN(C(=O)Cn1c(S)nc2ccccc2c1=O)C1CC1`, the Inhibition % is 0.694%. Regarding `O=c1c2sccc2nc(S)n1CCCN1CCOCC1`, the Inhibition % amounted to 1.46%. Under `CCn1ncnc1NS(=O)(=O)c1cccc(S(=O)(=O)F)c1` stands 99%; under `CCOC(=O)C1CCCN(C(=O)CCl)C1` (stereo not drawn), 74.4%; under `O=C(CCl)c1ccccn1`, 102%.

With `Nc1ccc(NC(=O)Oc2ccccc2)cc1`, the Inhibition % came to 11.2%. The same measure for `Cc1cc(NS(=O)(=O)C=Cc2ccccc2Cl)n(C)n1`: 8.51%; for `CN(CCc1nccs1)C(=O)c1cccnc1S`: 5.89%. Consider `N#CCCN(C(=O)CCl)c1ccccc1`, for which the Inhibition % turned out to be 14.9%. In the case of `Cc1nn(C)c(C)c1C1CCCN1C1CCOC1=O` (stereo not drawn), the Inhibition % came out at 4.25%. Under `Cl.O=S(=O)(F)CC1CNCCO1` (stereo not drawn) stands 11%; under `C=CC(=O)NCC1(C)OCCc2sccc21` (stereo not drawn), 16.4%. As for `Cn1c(=O)[nH]c2ccc(B3OC(C)(C)C(C)(C)O3)cc21`, the Inhibition % was 0.0918%. As to `C=CC(=O)NC(=O)NC12CC3CC(CC(C3)C1)C2`, the Inhibition % was found to be 3.27%. With `Cc1ccc(C)c(C(=O)Cn2cnc(C#N)n2)c1`, the Inhibition % stood at -2.83%. As to `O=C1CC(Cc2ccccc2)N1` (stereo not drawn), the Inhibition % is given as 3.33%. With `O=C(CCCl)Nc1ccc(S(=O)(=O)N2CCCC2)cc1`, the Inhibition % is 3.33%.

On to `CCS(=O)(=O)N1CCc2cc(C(=O)CCl)ccc21`, for which the Inhibition % is recorded as 11.9%. On to `Cn1nccc1NS(=O)(=O)c1cccc(S(=O)(=O)F)c1`, for which the Inhibition % amounted to 89.5%.

For the compound `O=C(CCl)N1CCC(c2ccccc2)=N1`, the Inhibition % stood at 90.5%. `C=CC(=O)Nc1cc2ccccc2nn1`: the Inhibition % was 95%. The same measure for `CCN(CC)S(=O)(=O)c1ccc(NC(=O)CCl)cc1`: 90.5%. With `N#Cc1nnc2ccccc2c1N`, the Inhibition % was 1.29%. Take `CC(NC(=O)CCl)c1ccc(Cl)cc1` (stereo not drawn): the Inhibition % is 6.77%.

Take `O=C(CCl)Nc1ccc2c(c1)OCCO2`: the Inhibition % is 55%. Consider `O=c1[nH]c(S)nc2[nH]ncc12`, for which the Inhibition % is on record as 4.43%.

As for `O=C(CCCl)Nc1ccc2c(c1)OCCO2`, the Inhibition % amounted to 7.65%.

Consider `O=S(=O)(F)c1ccc2c(c1)NCC2`, for which the Inhibition % is recorded as 26.6%.

Take `CC(c1ccccc1)C1CO1` (stereo not drawn): the Inhibition % is recorded as -0.54%. As to `COc1ccc(C(C)(C)C)cc1S(=O)(=O)n1ccnc1C`, the Inhibition % was 7.71%.

Regarding `O=C(CCl)c1sccc1Cl`, the Inhibition % was 94.4%. Under `C=CC(=O)Nc1c(C)nn(CC)c1C` stands 2.74%. In the case of `COc1ccc2[nH]c(C)c(C(=O)CCl)c2c1`, the Inhibition % is 4.84%. Under `O=C1NC(=O)C(CCS(=O)(=O)F)N1` (stereo not drawn) stands 97.6%; under `C=CC(=O)NCC(=O)NC1(C)CCCCC1`, 13.6%.

As for `CCN(C(=O)CCl)C1CCCCC1`, the Inhibition % is 9.37%.

On to `Cc1ccc(C(=O)O)cc1B1OC(C)(C)C(C)(C)O1`, for which the Inhibition % stood at 9.09%.

Turning to `CC(C)c1ccc(NC(=O)CCl)cc1`, the Inhibition % turned out to be 95.8%. In the case of `NC(=O)c1cccnc1S`, the Inhibition % was 4.97%.

For the compound `O=C(CCl)N1CCCC2CCCCC21` (stereo not drawn), the Inhibition % is 14.1%. In the case of `OB(O)c1cccc2c1OCCC2`, the Inhibition % worked out at 4.89%.

Consider `O=S(=O)(F)c1ccc(S(=O)(=O)Nc2ccsc2)cc1`, for which the Inhibition % is reported as 27.7%. As for `COCc1ccc(CNC(=O)CCl)cc1`, the Inhibition % was found to be 6.87%.

Consider `Cc1csc(NC(=O)CCl)n1`, for which the Inhibition % was determined as -1.74%.

`C=CC(=O)N1CCc2c(F)cccc2C1`: the Inhibition % was determined as 6.26%. On to `C=CC(=O)N1CCCc2[nH]c3ccc(F)cc3c2C1`, for which the Inhibition % came out at 71.3%. Regarding `CN(Cc1ccc(Cl)s1)C(=O)CCl`, the Inhibition % turned out to be 30.4%. For the compound `O=C(CCl)N1c2ccccc2NC(=O)C12CCCC2`, the Inhibition % stood at 42.3%. In the case of `COc1ccc(CNC(=O)n2ccnc2)cc1OC`, the Inhibition % is listed as 6.72%.

Regarding `N#Cc1nc(-c2ccc(Cl)cc2Cl)oc1N`, the Inhibition % turned out to be -2.51%. As for `CCCC(NC(=O)CCl)c1ccccc1` (stereo not drawn), the Inhibition % came out at 14.5%.

Turning to `O=C(CN1CCSC1=O)N1CCN(c2ccccc2)CC1`, the Inhibition % was 5.93%. Under `C=CC(=O)N1CCC2(CCSCC2)CC1` stands 5.26%; under `CC(c1ccc(F)cc1)N(C)C(=O)Cn1cnc(C#N)n1` (stereo not drawn), 11.3%. Take `C=CC(=O)NCC1CCCc2ccccc21` (stereo not drawn): the Inhibition % turned out to be 4.88%.

As for `CC(NC(=O)Cn1cnc(C#N)n1)c1ccc(F)cc1F` (stereo not drawn), the Inhibition % is given as 1.26%.

In the case of `CCc1cc2c(=O)n(CCS(=O)(=O)F)cnc2s1`, the Inhibition % is on record as 9.17%. `O=C(O)c1cccc(S(=O)(=O)F)c1`: the Inhibition % is 95.1%.

Consider `O=C(CCl)c1ccc(F)cc1`, for which the Inhibition % worked out at 32.3%.
